# Experimental data from paper PMC7819943, “Rice protein-binding microarrays: a tool to detect cis-acting elements near promoter regions in rice”.
# Over roughly 39,000 sequences, “fluorescence intensity (a.u.)” has its median near 4,300; the highest 2% begin near 39,000. Only a selection was taken, and the highest values are over-represented in it overall.
# Target: T1, OsSMF1 (Oryza sativa, UniProt Q6ZLB0 1-436)
# T1 sequence: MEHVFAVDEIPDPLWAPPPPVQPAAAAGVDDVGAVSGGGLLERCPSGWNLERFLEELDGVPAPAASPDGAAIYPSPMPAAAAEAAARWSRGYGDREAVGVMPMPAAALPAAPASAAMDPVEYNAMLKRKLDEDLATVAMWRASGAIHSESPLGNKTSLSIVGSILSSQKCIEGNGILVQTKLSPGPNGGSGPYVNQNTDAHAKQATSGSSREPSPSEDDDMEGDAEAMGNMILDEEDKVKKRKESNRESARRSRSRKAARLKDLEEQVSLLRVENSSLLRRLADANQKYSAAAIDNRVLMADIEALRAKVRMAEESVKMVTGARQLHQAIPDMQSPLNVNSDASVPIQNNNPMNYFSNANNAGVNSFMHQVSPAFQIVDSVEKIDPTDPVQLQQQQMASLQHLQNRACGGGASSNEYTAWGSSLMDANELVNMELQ
# Assay: protein-binding microarray (RPBM); PBS, 2% BSA, 51.3 ng/ul salmon testes DNA, 50 uM zinc acetate, 200 nM TF, 25 C, 1 h; high values mean tight binding
# Conditions: protein: recombinant; tags: N-terminal polyhistidine and DsRed monomer fusion (pET32a); chain copies: 2; label: CyDye5-dUTP incorporated in the synthesized complementary strand; 3' TTTTT single-stranded linker to array surface; dsDNA, one strand shown
# How it was run: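 Using Ni–NTA, transcription factors fused N-terminally to polyhistidine and DsRed were purified after expression in E. coli BL21-CodonPlus. These were incubated at 200 nM with a blocked, double-stranded custom Agilent array for 1 h at 25 °C in a buffer containing 50 µM zinc acetate, and the array was washed. The binding signal is per-feature fluorescence intensity (arbitrary units) on an Axon 4000B scanner.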
row,Sequence,binding signal
1,ACTCCGGTCCAGGAAAATTATTCCTATAGTAATGTAATAACGGAGTCACCTAGTGCAG,42900 fluorescence intensity (a.u.)
2,GTAGAAAGCAGGGATAAAGTATTGGTGGAGATGTCACGCCCGGAGTCACCTAGTGCAG,3560 fluorescence intensity (a.u.)
3,TGGCCCAACACATCAACGTTACATCACGGGCTTTAACGTTCGGAGTCACCTAGTGCAG,3290 fluorescence intensity (a.u.)
4,CCAAGCAAGCATACAGAGAGCAATAAAAGTATAAAACACACGGAGTCACCTAGTGCAG,4950 fluorescence intensity (a.u.)
5,TCCGTGCTACAGCTAGCTACAGATATGTAGTCCGTCATTCCGGAGTCACCTAGTGCAG,45200 fluorescence intensity (a.u.)
6,GCTCCTCCCGTGCCGCCGCCGTCTCGCGCCAGTGCGTCTCCGGAGTCACCTAGTGCAG,3330 fluorescence intensity (a.u.)
7,AGCTTACTATGATACCGATGAACACGTTATGACAACAAACCGGAGTCACCTAGTGCAG,3880 fluorescence intensity (a.u.)
8,TCAGTAGGCCAGTAGCTAGCTGCTGCCTTCACACATCAATCGGAGTCACCTAGTGCAG,3160 fluorescence intensity (a.u.)
9,CCGTGCTACAGCTGGCTACAAATATGTAGCCCTATGCTCTCGGAGTCACCTAGTGCAG,18300 fluorescence intensity (a.u.)
10,TCTGCAAGCACCAACGAGAAGCCACAAATGTTCACATCACCGGAGTCACCTAGTGCAG,3610 fluorescence intensity (a.u.)
11,CGTCTCGCCGGAGCGTTGACGAGGACCTCTCTACTCTTCACGGAGTCACCTAGTGCAG,3680 fluorescence intensity (a.u.)
12,ATCGATCGATCAATTGGCCAAGGCGGCAAACGGCGGCGGCCGGAGTCACCTAGTGCAG,4060 fluorescence intensity (a.u.)
13,TTTGCATTGACTTGATATAGTATGTCACCATCACACTATCCGGAGTCACCTAGTGCAG,5460 fluorescence intensity (a.u.)
14,CGTCGTGCTCGTCGACGTCGTGCACTCCGTCGCCATCGTGCGGAGTCACCTAGTGCAG,3220 fluorescence intensity (a.u.)
15,TTATTATTAGTAAATATGTAGTTTTACGATATTTAGTCTTCGGAGTCACCTAGTGCAG,44400 fluorescence intensity (a.u.)
16,CAGGCTACAGGGCATTTGTGTCATTTTGCAAGAAGGCATACGGAGTCACCTAGTGCAG,3380 fluorescence intensity (a.u.)
17,GGGCTCCCTCCACCGCCGCCTCCGCCACCGCCTCGCCGCCCGGAGTCACCTAGTGCAG,3150 fluorescence intensity (a.u.)
18,GCACATGACTGTGCAAACGCTGTTCCTGATCTGAGTAAGACGGAGTCACCTAGTGCAG,4170 fluorescence intensity (a.u.)
19,TCCCTCCTCCCCGTCGTCACAAGCCACGTCATCGATCCGCCGGAGTCACCTAGTGCAG,40000 fluorescence intensity (a.u.)
20,CCTTCCCTAGGGGCGGAGCCACGTAGCTTGGGCCCCACACCGGAGTCACCTAGTGCAG,6430 fluorescence intensity (a.u.)
21,AAAATGTCATGTAACTACGCCATTGGACCATAAATATTTTCGGAGTCACCTAGTGCAG,13600 fluorescence intensity (a.u.)

row,Sequence,binding signal
1,TCGCCGGGCTTCTCTACGAGTACCTCGTCATCCCGTCCACCGGAGTCACCTAGTGCAG,5700 fluorescence intensity (a.u.)
2,ACAAAGGAGAAGAAGCCATGATGTGGAGTTGGCCGGTGGCCGGAGTCACCTAGTGCAG,3800 fluorescence intensity (a.u.)
3,GTTAATTAATACTCTCCGTTTCATATTATAAGGCGTTTGACGGAGTCACCTAGTGCAG,26400 fluorescence intensity (a.u.)
4,CAGTCAGTCAGTAGGTTCCCAGAATTTTCTCCCTGCAAACCGGAGTCACCTAGTGCAG,50200 fluorescence intensity (a.u.)
5,CTCGATACAGAGTGAGCGGGGTATGGCAATGACGAGCTATCGGAGTCACCTAGTGCAG,3160 fluorescence intensity (a.u.)
6,TTGTTAACTGCTGATGTGTGACCTGACTGTTAAAAGCTGCCGGAGTCACCTAGTGCAG,9170 fluorescence intensity (a.u.)
7,GAGGGTTTTAATTACTCACTGACATGTAGGGTCACGGGGTCGGAGTCACCTAGTGCAG,4390 fluorescence intensity (a.u.)
8,TACGAATTATGTAATTTGTTTTGTTATTAGTGTACATCTACGGAGTCACCTAGTGCAG,4070 fluorescence intensity (a.u.)
9,ATTATAGGTCCAGCTAAGTTGGCCCTGGTATATATATTGGCGGAGTCACCTAGTGCAG,3980 fluorescence intensity (a.u.)
10,TCCACCACACGTGTCTATATCGCTTCCTTCCATTCCATCACGGAGTCACCTAGTGCAG,7170 fluorescence intensity (a.u.)
11,AAGTGCCTACCAAGCCAGCATCGTGTCATAGCCGGAGCATCGGAGTCACCTAGTGCAG,3730 fluorescence intensity (a.u.)
12,GGTCTGGCGATGGAGCCTCCCGCCGGAGACGCCGCGCCGTCGGAGTCACCTAGTGCAG,3540 fluorescence intensity (a.u.)
13,TGGCTCCCACGTTAACTTAGCCGCCACGTCAGCTAAAACCCGGAGTCACCTAGTGCAG,46600 fluorescence intensity (a.u.)
14,TTATGAGTTTAGAGGGATGATTAGGATACATGGGAATTTTCGGAGTCACCTAGTGCAG,22200 fluorescence intensity (a.u.)
15,ACCAACCAACCAACCAACCAACCAAGCCTCCCAACTCCATCGGAGTCACCTAGTGCAG,3810 fluorescence intensity (a.u.)
16,GTCCTAAAGTACTTATTGTGTCCGGTTTTGGTTAGTTAAGCGGAGTCACCTAGTGCAG,3210 fluorescence intensity (a.u.)
17,ATGTTATCGTGCTAGTGTCAGCACATTCTCACTGATATTACGGAGTCACCTAGTGCAG,5330 fluorescence intensity (a.u.)
18,AACCAGTCGCCGCTCGCCACGTGGCACCCTCCACCTCCCTCGGAGTCACCTAGTGCAG,50500 fluorescence intensity (a.u.)
19,CTCTGTTCACTCCACCAAACTCCTTCGATTGATCAAATGACGGAGTCACCTAGTGCAG,47200 fluorescence intensity (a.u.)
20,CTCCTCTTCCCTTCCCTTCTCTCTTTTCTTTTCTCTCACACGGAGTCACCTAGTGCAG,28600 fluorescence intensity (a.u.)
21,GCTATATTAAACATTTGCTAATGACAAATTAATTAGCTTACGGAGTCACCTAGTGCAG,14700 fluorescence intensity (a.u.)
